A selection: hits, their analogues and other compounds. The true share with any hit is near 1.9%.
FUS yeast rescue = FUS proteinopathy suppression in yeast. 390,000 compounds, 0.24% hits. Potency, µM (series often up to 76.6 µM), most hits filed as activators. S. cerevisiae FUS-expressing, growth rescue, OD600, 24 h; further: nearly all actives have a fitted effect of over 55% in size
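Compound concentration series was pinned onto galactose-induced FUS-expressing yeast seeded at OD 0.005. Plates sat 24hr at 30C; absorbance at 600 nm gave growth. DMSO served as background control.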
Abeta yeast res = restores growth of yeast expressing A-beta42 peptide; yeast expressing A-beta42, growth rescue, OD600, 48 h; response scale: 0% DMSO, 100% iron-clioquinol control; Potency, µM (doses to about 46.1 µM), most hits filed as activators; 410,000 compounds, 0.063% hits; further: nearly all actives have a fitted effect of over 55% in size
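Growth rescue measured by 600 nm absorbance after 48 h yeast culture at 30 C with compound. Values normalized between DMSO and an equimolar ferric chloride plus clioquinol control.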
PTHR1 agonist = agonists of human PTHR1 parathyroid hormone receptor | Q03431 | HEK293 GP2 PTHR1 cells, GloSensor cAMP luminescence, 1 h | Potency, µM (titrated, usually from 115 µM), usual class: activators | 410,000 compounds, 0.075% hits | AID 743266; further: nearly all actives have a fitted effect of over 55% in size
Target sequence (Q03431 whole entry, looked up): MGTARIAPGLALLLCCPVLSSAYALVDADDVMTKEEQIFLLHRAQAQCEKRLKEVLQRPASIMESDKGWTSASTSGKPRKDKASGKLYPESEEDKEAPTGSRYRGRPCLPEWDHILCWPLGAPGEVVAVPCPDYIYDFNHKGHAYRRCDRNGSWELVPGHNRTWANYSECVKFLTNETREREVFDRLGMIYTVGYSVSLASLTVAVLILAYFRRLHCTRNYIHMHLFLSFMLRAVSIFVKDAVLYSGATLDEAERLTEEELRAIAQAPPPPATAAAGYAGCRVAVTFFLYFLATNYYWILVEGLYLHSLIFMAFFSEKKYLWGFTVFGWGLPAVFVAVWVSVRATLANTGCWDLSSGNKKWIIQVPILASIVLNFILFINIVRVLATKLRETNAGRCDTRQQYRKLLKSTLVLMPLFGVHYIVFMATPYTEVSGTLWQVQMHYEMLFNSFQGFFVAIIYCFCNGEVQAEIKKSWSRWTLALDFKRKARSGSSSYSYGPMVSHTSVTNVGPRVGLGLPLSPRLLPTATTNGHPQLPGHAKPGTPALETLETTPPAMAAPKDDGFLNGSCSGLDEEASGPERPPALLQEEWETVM
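HEK-293-derived GP2 cells expressing PTHR1 and a GloSensor cAMP reporter, 3,000/well, plated overnight, given luciferin plus IBMX (each 0.5 mM as added) for 1 h at 37 °C, then compound for 1 h at 37 °C. Luminescence was read after 15 min at room temperature.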
LDHA block = blocks human lactate dehydrogenase A; purified LDHA, NADH/diaphorase-resazurin fluorescence; active compounds read low; activity change, % (values are at about 110 or 230 µM); 480,000 compounds, 0.15% hits; AID 1347041; in the data active means activity change below about -30%; inconclusive means mostly about -25% to -30%
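Enzyme activity of human lactate dehydrogenase 5 (2 nM; 0.06 mM NADH, 0.2 mM pyruvate, 5 min, RT) is measured via a resazurin/diaphorase fluorescence readout of residual NADH.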
aSyn yeast inh = inhibitors of alpha-synuclein toxicity in yeast; AID 652106; 370,000 compounds, 0.14% hits; Potency, µM (doses to about 46.1 µM), most hits filed as activators; Yeast expressing alpha-synuclein, growth rescue, BacTiter-Glo, 24 h; further: nearly all actives have a fitted effect of over 65% in size
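Screening used galactose-induced yeast with toxic alpha-synuclein levels, exposed to compound for 24 hr at 30 deg C. Cell growth, read with BacTiter-Glo luminescence, gave the measured signal.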
TDP-43 yeast inh = TDP-43 toxicity inhibition in yeast; TDP-43 expressing yeast growth rescue, BacTiter-Glo, 24 h; Potency, µM (highest dose often 46.1 µM), most hits filed as activators; 410,000 compounds, 1.8% hits; further: nearly all actives have a fitted effect of over 50% in size
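Growth rescue of TDP-43-toxic yeast measured as ATP luminescence (BacTiter-Glo). Cells grown to mid-log in raffinose, induced in galactose at OD600=0.02, exposed to compound 24 hr at 30 deg C.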
Of the large screens only hits and unclear results are named; the others gave an inactive call. Unless noted, the call rests on the fitted dose curve; in most records, active means well fitted curve in the direction sought with a large enough effect; inconclusive means small, poorly fitted or top-dose-only effect, or another doubt; inactive means no such curve, though single readings can be large; an effect the other way counts as inactive or inconclusive.

COc1ccc(-c2cccc(NS(=O)(=O)c3cccs3)c2)nn1	none (no result: aSyn yeast inh)
Cc1ccccc1S(=O)(=O)N1[C@@H](c2ccccc2)C(C(=O)O)=CC[C@H]1c1ccc(Cl)cc1	TDP-43 yeast inh inconclusive
CCN(CC)c1nc(N)c2c(N)n(-c3ccccc3C)c(=S)c(C#N)c2c1C#N	FUS yeast rescue 28µM
COc1ccc(/C=C/C(=O)N2CCC(c3nc4ccccc4o3)CC2)cc1OC	FUS yeast rescue inconclusive, TDP-43 yeast inh 16µM (no result: aSyn yeast inh)
O=C(NCc1ccc(F)cc1)c1cc(C2CCCN(C(=O)CCCc3ccccc3)C2)on1 (stereo not given)	FUS yeast rescue inconclusive, TDP-43 yeast inh 18µM
O=C(CCc1ncc(-c2ccc(F)cc2)o1)N1CCC(n2cccc2)CC1	none (no result: FUS yeast rescue, Abeta yeast res, PTHR1 agonist, aSyn yeast inh, TDP-43 yeast inh)
O=C(c1ccc2c(c1)N(Cc1ccc(Cl)cc1)C(=O)c1ccccc1S2(=O)=O)N1CCCCCC1	FUS yeast rescue 28µM (no result: aSyn yeast inh)
COc1ccc(C(=O)Nc2ccc(O)c(-c3nc4ccccc4o3)c2)c(OC)c1	none (no result: FUS yeast rescue, Abeta yeast res, PTHR1 agonist, aSyn yeast inh, TDP-43 yeast inh)
Brc1ccc(Oc2nnnn2-c2ccccc2)cc1	TDP-43 yeast inh 16µM
COc1ccc(C(=O)CC2(O)C(=O)N(Cc3ccccc3Cl)c3ccccc32)cc1 (stereo not given)	TDP-43 yeast inh 32µM
O=C(Nc1ccccc1)c1cc(C2CCCCN2C(=O)OCc2ccccc2)on1 (stereo not given)	none
CC[C@H]1C(c2ccc(F)cc2)=NN(c2ccccc2)[C@@H]1CO	Abeta yeast res inconclusive, TDP-43 yeast inh 11µM
COc1ccc(CNc2ccc(C)cc2)cc1Br	TDP-43 yeast inh 18µM
NC(=NC(=O)c1ccc(Cl)cc1)N1N=CCC1c1ccccc1 (stereo not given)	TDP-43 yeast inh inconclusive
COc1ccc(C2(C)NC(=O)N(Cc3nc(-c4cccs4)oc3C)C2=O)cc1OC (stereo not given)	none (no result: FUS yeast rescue, Abeta yeast res, PTHR1 agonist, aSyn yeast inh, TDP-43 yeast inh)
C/C(=N\NC(=S)NCC(C)(C)C)c1cc(F)cc(F)c1O	Abeta yeast res inconclusive, TDP-43 yeast inh 13µM
O=C1N(Cc2ccccc2)c2ccccc2C1(O)c1c[nH]c2ccccc12 (stereo not given)	none (no result: aSyn yeast inh)
c1ccc(OCCNc2ccn3nc(-c4cccs4)cc3n2)cc1	TDP-43 yeast inh 14.1µM
O=S(=O)(Nc1cccc2cccnc12)c1cccs1	aSyn yeast inh 22.4µM (no result: FUS yeast rescue, Abeta yeast res, PTHR1 agonist, TDP-43 yeast inh)
COc1ccc(-c2cc(-c3cc(OC)ccc3O)[nH]n2)cc1	TDP-43 yeast inh 25µM
COc1ccc(NC(=O)C2CCCN2S(=O)(=O)c2cccc3cccnc23)c(OC)c1 (stereo not given)	TDP-43 yeast inh 2.5µM
N#Cc1c2n(c3c(=O)n(Cc4ccccc4)cnc13)CCCC2	none
CC(C)COc1ccc(-c2nn(-c3ccccc3)cc2CO)cc1	TDP-43 yeast inh 28.2µM
CCN(CC)S(=O)(=O)c1ccc(=O)n(Cc2ncc(-c3ccccc3)o2)c1	none (no result: FUS yeast rescue, Abeta yeast res, PTHR1 agonist, aSyn yeast inh, TDP-43 yeast inh)
O=S(=O)(Nc1ccc(F)cc1F)c1ccc(Br)s1	TDP-43 yeast inh 20µM (no result: aSyn yeast inh)
COc1ccc(-c2csc(C(C)(O)c3ccccc3)n2)cc1 (stereo not given)	none
Clc1cccc(-c2nn3c(-c4ccc5ccccc5n4)nnc3s2)c1	none (no result: FUS yeast rescue, Abeta yeast res, PTHR1 agonist, aSyn yeast inh, TDP-43 yeast inh)
O=C(Nc1ccc(F)c(Cl)c1)c1cc(C2CCCN(C(=O)C3CC3)C2)on1 (stereo not given)	TDP-43 yeast inh 25µM
CCNC(=O)CN1CCN(C(C(=O)O)c2cn(CC(=O)O)c3ccccc23)CC1 (stereo not given)	none (no result: FUS yeast rescue, Abeta yeast res, PTHR1 agonist, aSyn yeast inh, TDP-43 yeast inh)
CCOC(=O)C1CCN(c2ncnc3c2[nH]c2cccc(OC)c23)CC1	FUS yeast rescue 22µM
CC(=O)C1=C(O)C(=O)N(CC(=O)O)C1c1ccccc1Cl (stereo not given)	none
CCOc1ccc(N(Cc2nc3nc(C)cc(C)n3n2)S(=O)(=O)c2ccccc2)cc1	none (no result: FUS yeast rescue, Abeta yeast res, PTHR1 agonist, aSyn yeast inh, TDP-43 yeast inh)
O=C(Nc1cccc(-c2csc(Nc3ccc(Cl)cc3)n2)c1)c1cccc(C(F)(F)F)c1	TDP-43 yeast inh 25µM
COc1ccc(/C=N/Nc2nc(N3CCCCC3)nc(N3CCCCC3)n2)cc1[N+](=O)[O-]	FUS yeast rescue inconclusive
O=C(Nc1oc2ccccc2c(=O)c1-c1ccc2c(c1)OCO2)c1ccccc1	LDHA block -36.1 (no result: FUS yeast rescue, Abeta yeast res, PTHR1 agonist, aSyn yeast inh, TDP-43 yeast inh)
Cc1cccc(OCC(=O)N/N=C/c2cccc(O)c2)c1	none (no result: FUS yeast rescue, Abeta yeast res, PTHR1 agonist, aSyn yeast inh, TDP-43 yeast inh)
CO/N=C(\c1nonc1N)N1CCN(c2ccc(Cl)cc2[N+](=O)[O-])CC1	TDP-43 yeast inh 14µM
O=[N+]([O-])c1ccc(-c2ccc(/C=N/Nc3nc(N4CCCC4)nc(N4CCCC4)n3)o2)cc1	none
CC1CCN(C(=O)CSCC(=O)Nc2nc(-c3cccs3)cs2)CC1	FUS yeast rescue inconclusive, TDP-43 yeast inh 35.5µM
O=C(c1ccc2c(c1)N(Cc1cccc(Cl)c1)C(=O)c1ccccc1S2(=O)=O)N1CCCCCC1	FUS yeast rescue inconclusive (no result: aSyn yeast inh)
O=[N+]([O-])c1nn(-c2ccccc2)n(O)c1=NCCc1ccccc1	TDP-43 yeast inh 7.1µM (no result: FUS yeast rescue)
Cc1ccc(C)c(-c2cc(C(=O)Nc3cc(C)on3)c3ccccc3n2)c1	none (no result: FUS yeast rescue, Abeta yeast res, PTHR1 agonist, aSyn yeast inh, TDP-43 yeast inh)
Cc1cc(C)c(OCC(=O)OC(C)C(=O)N2CCc3ccccc32)c(C)c1 (stereo not given)	TDP-43 yeast inh 22µM
CC(CC(=O)C1C(C)C=CCC1(C)C)NCc1ccccc1 (stereo not given)	none (no result: FUS yeast rescue, Abeta yeast res, PTHR1 agonist, aSyn yeast inh, TDP-43 yeast inh)
Cn1c(SCc2ccccc2Cl)nnc1-c1cnccn1	TDP-43 yeast inh 11.2µM
COc1cccc(/C=C2\SC(=S)N(CCCC(=O)N(CCO)c3ccccc3)C2=O)c1	FUS yeast rescue inconclusive, aSyn yeast inh inconclusive, TDP-43 yeast inh 22µM
COc1cc(NC(=O)c2cccc([N+](=O)[O-])c2)ccc1NC(=O)c1ccco1	none
COc1ccc(C2(C)NC(=O)N(Cc3cc(Cl)cc4c3OCOC4)C2=O)cc1OC (stereo not given)	FUS yeast rescue 35.5µM
CCOC(=O)CNC(=O)C1CCCc2c1[nH]c1ccc(Cl)cc21 (stereo not given)	Abeta yeast res inconclusive, TDP-43 yeast inh 13µM
